Measurements as given in PubChem BioAssay (Tox21).
A number with no mark means an inactive call. Results filed as inconclusive are left out. A call without a number means that no potency is given here. Active and inactive are the calls of the source. Unless noted, calls come from the whole dose curve; as a rule, active = well fitted curve in the direction sought with a large enough effect in the repeat runs; inconclusive = weak or mixed curves; inactive = no such curve, though single readings can be large; an effect the other way counts as inactive or inconclusive.

Columns and labels:
[1] = A CellTox Green Cytotoxicity Assay to monitor cytotoxicity in HEK293 cells - 32 hour (AID 1224881); conditions: CellTox Green fluorescence; series mostly up to 76.8 µM; note: nearly all actives have a fitted effect of over 40% in size; note: potency is the fitted concentration of half-maximal effect
Summary of the method: (§1)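 Dead-cell fluorescence measured kinetically: asymmetric cyanine dye, HEK293, 600 cells/well, 5 h settle, 23 nL cpd/DMSO, 37 C, reads 0–40 h every 8 h.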

[2] = A CellTox Green Cytotoxicity Assay to monitor cytotoxicity in HepG2 cells - 0 hour (AID 1224882); conditions: CellTox Green fluorescence; series mostly up to 76.8 µM; note: nearly all actives have a fitted effect of over 35% in size
Summary of the method: (§2)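 First, HepG2 cells (600/well) mixed with reagent were plated; second, after 5 h at 37 C they received compounds via pintool; third, fluorescence was measured at 0 h through 40 h at 8 h intervals.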

[3] = A CellTox Green Cytotoxicity Assay to monitor cytotoxicity in HEK293 cells - 8 hour (AID 1224884); conditions: CellTox Green fluorescence; series mostly up to 76.8 µM; note: nearly all actives have a fitted effect of over 35% in size
Summary of the method: as §1

[4] = qHTS RealTime-Glo MT Cell Viability Assay in HEK293 cells - 24 hour (AID 1224886); conditions: RealTime-Glo luminescence; series mostly up to 76.8 µM; note: nearly all actives have a fitted effect of over 50% in size; note: potency is the fitted concentration of half-maximal effect
Summary of the method: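 Viability tracked continuously by luminescence as live cells reduce a prosubstrate for NanoLuc; HEK293 cells preincubated 5 h, compound-treated at 37 C, and read at 0, 8, 16, 24, 32 and 40 h.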

[5] = A CellTox Green Cytotoxicity Assay to monitor cytotoxicity in HEK293 cells - 16 hour (AID 1224888); conditions: CellTox Green fluorescence; series mostly up to 76.8 µM; note: nearly all actives have a fitted effect of over 35% in size
Summary of the method: as §1

[6] = qHTS RealTime-Glo MT Cell Viability Assay in HepG2 cells - 0 hour (AID 1224889); conditions: RealTime-Glo luminescence; series mostly up to 76.8 µM; note: nearly all actives have a fitted effect of over 50% in size
Summary of the method: (§3)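 Viability was tracked continuously by NanoLuc luminescence from prosubstrate reduced by living HepG2 cells, at successive time points over 40 h of compound exposure. Cells with reagent were preincubated 5 h at 37 °C before compound addition.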

[7] = qHTS assay to identify small molecule antagonists of the estrogen receptor alpha (ER-alpha) signaling pathway using the BG1 cell line in the presence of 0.1 nM 17-beta-estradiol - cell viability counter screen (AID 1259241); conditions: VM7Luc4E2 (BG1) viability, CellTiter-Fluor protease, 22 h, 0.1 nM estradiol agonist added; series mostly up to 92.4 µM; note: nearly all actives have a fitted effect of over 40% in size
Summary of the method: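 Live-cell protease activity (CellTiter-Fluor fluorescence, 30 min) was read in the same wells after VM7Luc4E2 cells had been exposed to compounds with 0.1 nM 17beta-estradiol for 22 hr at 37C.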

[8] = qHTS assay to identify small molecule phospholipidosis (PLD) inducers (AID 1259344; active = well fitted curve in the direction sought with a large enough effect; an effect the other way counts as inactive or inconclusive); conditions: HepG2 phospholipidosis, LipidTOX Red imaging, 24 h; series mostly up to 38.3 µM
Summary of the method: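 Image-based: LipidTOX Red pit count/intensity per well and per cell; HepG2, 24 h compound at 37 C, PFA fixation, Hoechst counterstain.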

[9] = qHTS assay to identify small molecule HDAC inhibitors (AID 1259364); conditions: HCT-116 HDAC-Glo I/II luminescence, 2 h; series mostly up to 92.4 µM;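 note: wild-type HCT-116 cells with endogenous class I/II HDAC activity; top concentration of the series differs between compounds; nearly all actives have a fitted effect of over 45% in size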
Summary of the method: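 Quantitative high-throughput format: overnight-seeded HCT-116 cells got compounds for 2 hr at 37C; HDAC-Glo I/II reagent added, 30 min RT, luminescence measured.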

[10] = qHTS assay to identify small molecule HDAC inhibitors - cell viability counter screen (AID 1259365); conditions: HCT-116 viability, CellTiter-Glo ATP luminescence, 2 h; series mostly up to 92.4 µM; note: nearly all actives have a fitted effect of over 50% in size
Summary of the method: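 HCT-116 (wild type), 1,500 cells/well, overnight 37C/5% CO2; compound in DMSO 2hr; CellTiter-Glo 30min RT; luminescence read.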

[11] = qHTS assay to identify small molecule agonists of the sonic hedgehog signaling (Shh) pathway - cell viability counter screen (AID 1259366); conditions: NIH/3T3 Gli1-Luc viability, CellTiter-Fluor, 24 h; series mostly up to 92.4 µM; note: nearly all actives have a fitted effect of over 50% in size
Summary of the method: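 CellTiter-Fluor fluorescence read-out, 1 hr at 37C, added after 23hr compound exposure. Cells: 3T3 Gli1-Luc, an NIH/3T3 clone with stably integrated Gli1-Luc reporter, plated 4hr before compound.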

[12] = qHTS assay to identify small molecule antagonists of the sonic hedgehog signaling (Shh) pathway - cell viability counter screen (AID 1259367); conditions: NIH/3T3 Gli1-Luc viability, CellTiter-Fluor, 24 h; series mostly up to 92.4 µM; note: nearly all actives have a fitted effect of over 55% in size
Summary of the method: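 Tox21 library chemicals were tested on a Gli1-Luc NIH/3T3 clone (2,000 cells/well) stimulated by conditioned medium; viability was quantified as fluorescence from CellTiter-Fluor reagent added at 23 hr.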

[13] = qHTS assay to identify small molecule agonists of the sonic hedgehog signaling (Shh) pathway (AID 1259368; calls by dose curve;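 note: NIH/3T3-derived 3T3Gli1-Luc cells carrying a stable Gli1-driven firefly luciferase reporter; nearly all actives have a fitted effect of over 15% in size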); conditions: NIH/3T3 Gli1-Luc reporter, luciferase, 24 h, hits give high values; series mostly up to 92.4 µM
Summary of the method: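 Quantitative high-throughput format using a Gli1-driven firefly luciferase reporter line derived from NIH/3T3 cells. After a 24 hr compound treatment at 37 C and 5% CO2, luminescence reported Gli1 response element activity.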

[14] = qHTS RealTime-Glo MT Cell Viability Assay in HepG2 cells - 16 hour (AID 1224885); conditions: RealTime-Glo luminescence; series mostly up to 76.8 µM; note: nearly all actives have a fitted effect of over 50% in size
Summary of the method: as §3

[15] = A CellTox Green Cytotoxicity Assay to monitor cytotoxicity in HepG2 cells - 8 hour (AID 1224890); conditions: CellTox Green fluorescence; series mostly up to 76.8 µM; note: nearly all actives have a fitted effect of over 45% in size
Summary of the method: as §2

[16] = qHTS assay to identify small molecule antagonists of the androgen receptor (AR) signaling pathway using the MDA cell line in the presence of 0.5 nM R1881 - cell viability counter screen (AID 1259242); conditions: MDA-kb2 viability, CellTiter-Fluor protease fluorescence, 16 h; series mostly up to 92.4 µM; note: nearly all actives have a fitted effect of over 45% in size
Summary of the method: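 qHTS format. MDA-kb2 (MMTV-luc, AR/GR responsive) + cpd + 0.5 nM R1881 final, 16 hr 37C/0% CO2 → CellTiter-Fluor 30 min → fluorescence intensity.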

[17] = molecular target: Estrogen receptor (Homo sapiens) (UniProt P03372); experiment: qHTS assay to identify small molecule antagonists of the estrogen receptor alpha (ER-alpha) signaling pathway using the BG1 cell line in the presence of 0.1 nM 17-beta-estradiol (AID 1259244); conditions: VM7Luc4E2 (BG1) ERE-luciferase, antagonist mode, 0.1 nM E2, 22 h; series mostly up to 92.4 µM; note: nearly all actives have a fitted effect of over 50% in size
Summary of the method: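 Reporter is a stably transfected luciferase under four estrogen responsive elements in VM7Luc4E2 cells expressing native full-length ER-alpha; inhibition of 0.1 nM (final) 17beta-estradiol-driven signal over 22 h is read by luminescence.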

[18] = A CellTox Green Cytotoxicity Assay to monitor cytotoxicity in HepG2 cells - 32 hour (AID 1224883); conditions: CellTox Green fluorescence; series mostly up to 76.8 µM; note: nearly all actives have a fitted effect of over 50% in size; note: potency is the fitted concentration of half-maximal effect
Summary of the method: as §2

[19] = qHTS RealTime-Glo MT Cell Viability Assay in HEK293 cells - 8 hour (AID 1224887); conditions: RealTime-Glo luminescence; series mostly up to 76.8 µM
Summary of the method: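 600 HEK293 cells per well, dispensed already mixed with RealTime-Glo MT reagents. Compound dosing came 5 h later. The same wells were read for luminescence at 0, 8, 16, 24, 32 and 40 h of exposure at 37 C.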

Estrogen receptor (Homo sapiens), sequence (P03372 whole entry, looked up): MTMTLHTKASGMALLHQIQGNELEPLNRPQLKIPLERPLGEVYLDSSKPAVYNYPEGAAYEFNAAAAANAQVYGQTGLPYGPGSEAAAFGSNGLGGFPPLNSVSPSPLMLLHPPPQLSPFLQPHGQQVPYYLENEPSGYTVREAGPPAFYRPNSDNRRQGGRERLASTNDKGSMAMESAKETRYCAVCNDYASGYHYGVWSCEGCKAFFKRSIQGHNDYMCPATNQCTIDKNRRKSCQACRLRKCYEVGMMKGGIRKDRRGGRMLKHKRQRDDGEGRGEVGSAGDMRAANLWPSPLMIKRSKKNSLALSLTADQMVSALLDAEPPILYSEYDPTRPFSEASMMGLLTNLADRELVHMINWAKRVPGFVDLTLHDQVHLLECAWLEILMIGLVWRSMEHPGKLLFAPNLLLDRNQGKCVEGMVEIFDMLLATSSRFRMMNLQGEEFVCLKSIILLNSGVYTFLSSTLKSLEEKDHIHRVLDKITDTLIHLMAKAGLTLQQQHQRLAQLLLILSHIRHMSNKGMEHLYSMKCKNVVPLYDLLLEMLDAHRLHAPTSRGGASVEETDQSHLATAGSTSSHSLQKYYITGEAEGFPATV

| SMILES | Potency [1] | Potency [2] | Potency [3] | Potency [4] | Potency [5] | Potency [6] | Potency [7] | Potency [8] | Potency [9] | outcome [10] | Potency [11] | Potency [12] | outcome [13] | Potency [14] | Potency [15] | Potency [16] | Potency [17] | Potency [18] | Potency [19] |
| --- | --- | --- | --- | --- | --- | --- | --- | --- | --- | --- | --- | --- | --- | --- | --- | --- | --- | --- | --- |
| CN1CCC[C@@H]1c1cccnc1 | inactive | inactive | inactive | inactive | inactive | inactive | inactive | inactive | inactive | inactive | inactive | inactive | inactive | – | – | – | – | – | – |
| CCOc1ccc(NC(=O)CC(C)=O)cc1 | inactive | inactive | inactive | inactive | inactive | inactive | inactive | – | – | – | inactive | inactive | inactive | inactive | inactive | inactive | – | – | – |
| CC1=CC(=O)/C(=C(/C)O)C(=O)O1 | inactive | inactive | inactive | inactive | inactive | inactive | inactive | – | inactive | inactive | inactive | inactive | inactive | inactive | inactive | inactive | inactive | – | – |
| CN1CCC(=C2c3ccccc3CCc3sccc32)CC1 | – | inactive | inactive | inactive | inactive | inactive | – | – | inactive | inactive | inactive | inactive | inactive | inactive | inactive | inactive | – | 23.9 µM (active) | inactive |
| CCCCc1cc2ccccc2c(OCCN(C)C)n1 | 21.3 µM (active) | inactive | – | – | inactive | inactive | inactive | – | inactive | inactive | inactive | inactive | inactive | – | inactive | – | – | – | inactive |
| O=C(O)/C=C/c1cnc[nH]1 | – | inactive | inactive | inactive | inactive | inactive | inactive | – | inactive | – | inactive | inactive | inactive | inactive | inactive | inactive | – | inactive | – |
| CCCCCCCCCO | – | inactive | inactive | inactive | inactive | inactive | inactive | – | inactive | inactive | inactive | inactive | inactive | inactive | inactive | inactive | inactive | inactive | inactive |
| CN(C)C/C=C(/c1ccc(Br)cc1)c1cccnc1 | – | inactive | inactive | inactive | inactive | inactive | – | inactive | inactive | inactive | inactive | inactive | inactive | inactive | inactive | inactive | – | inactive | inactive |
| O=C1[C@H](CC[C@H](O)c2ccc(F)cc2)[C@@H](c2ccc(O)cc2)N1c1ccc(F)cc1 | – | inactive | inactive | 23.9 µM (active) | inactive | inactive | inactive | inactive | inactive | inactive | inactive | inactive | inactive | inactive | inactive | inactive | – | inactive | – |
